The list is not random: actives were taken first. Their share in the collection is about 5%.
SENP6 inh: SENP6 protease inhibition | Q9GZR1 | Recombinant SENP6 catalytic domain, aminoluciferin luminescence | inhibition, % at 10 µM | 1.8% of 330,000 active | AID 2599;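 active = inhibition above about 50% at the single tested dose, limit read from the data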;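 note: plate controls were DMSO wells with enzyme for no effect and DMSO wells lacking enzyme for full effect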
AHR act: human AHR activation. P35869. AHR-responsive luciferase reporter cells, luminescence. activation, % at 5 µM. 2.5% of 320,000 active. AID 2796; in the data active = activation above about 47%;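 note: 0% = vehicle wells and 100% = reference agonist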
SENP8 block-1: inhibitors of human SENP8 protease; purified SENP8, Z-RLRGG-aminoluciferin cleavage, luminescence; inhibition, % at 10 µM; 1.2% of 330,000 active; in the data active = inhibition above about 50%
SENP8 block-2: SENP8 (human) protease inhibition | recombinant SENP8, Nedd8 substrate fluorescence | 0.64% of 360,000 active | AID 602440 | Q96LD8 | inhibition, % at 20 µM; in the data active = inhibition mostly above about 40%, no sharp cut-off; inactive = mostly below about 27%
SENP7 block: inhibitors of human SENP7 protease; recombinant SENP7, Z-RLRGG-aminoluciferin luminescence, 40 min; Q9BQF6; AID 434973; inhibition, % at 5 µM; 1.5% of 330,000 active;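 active = inhibition above about 50% at the single test dose, limit read from the data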;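 note: plate controls were DMSO with enzyme for no effect and no enzyme buffer wells for full effect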
EBI2 antag: antagonists of human EBI2 receptor; inhibition, % at 5 µM; AID 651636; EBI2 beta-arrestin recruitment, luminescence, 7a,25-OHC stimulated; 0.81% of 360,000 active; in the data active = inhibition above about 38%;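 note: enzyme fragment complementation signal reports receptor beta-arrestin coupling in cells; 0% = agonist plus DMSO wells and 100% = wells without agonist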
AHR act cf: human AHR activation, confirmation | activation, % at 9 µM | human cells, AHR-responsive luciferase reporter, luminescence | shares compounds with AHR act | AID 2845 | 87% of 2,300 active; in the data active = activation above about 49%;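 note: HepG2 hepatoma cells carrying a DRE-driven firefly luciferase reporter; 0% = vehicle wells and 100% = reference agonist wells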
PXR act counter: activates human PXR in AHR activator counter-screen; shares compounds with AHR act; cell-based PXR reporter, luciferase luminescence; activation, % at 11.6 µM; 88% of 2,300 active; AID 434939; in the data active = activation above about 11%;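 note: human hepatoma DPX-2 cells expressing full-length human PXR; 0% = DMSO and 100% = reference agonist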
Target sequence (O75469 whole entry, looked up): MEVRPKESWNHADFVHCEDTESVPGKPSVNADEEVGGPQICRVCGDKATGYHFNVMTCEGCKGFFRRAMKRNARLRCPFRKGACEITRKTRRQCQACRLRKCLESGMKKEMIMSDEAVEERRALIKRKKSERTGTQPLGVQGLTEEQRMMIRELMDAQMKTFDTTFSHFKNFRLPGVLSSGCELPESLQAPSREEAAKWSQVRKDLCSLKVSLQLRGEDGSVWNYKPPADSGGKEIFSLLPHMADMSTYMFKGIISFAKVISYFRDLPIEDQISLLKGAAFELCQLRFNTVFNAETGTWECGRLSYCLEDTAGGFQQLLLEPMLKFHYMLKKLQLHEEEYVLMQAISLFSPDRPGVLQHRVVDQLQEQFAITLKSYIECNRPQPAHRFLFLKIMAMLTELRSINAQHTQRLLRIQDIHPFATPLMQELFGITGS
The depositor's hits bear a star; nt = not tested or not shown.

SMILES	SENP6 inh	AHR act	SENP8 block-1	SENP8 block-2	SENP7 block	EBI2 antag	AHR act cf	PXR act counter
COc1ccc(/C=N/NC(=O)c2cccc(NC(=O)c3ccc(F)cc3)c2)c(C(=O)O)c1OC	9	106*	7	-94	2	-1	93*	nt
Cc1cccc(N2CCN(C(=O)c3cccs3)CC2)c1C	9	-1	-1	18	-7	-44	nt	nt
Cc1ccc(-c2noc(-c3ccccc3C(=O)N3CCCC3)n2)cc1	2	33	1	14	2	7	nt	nt
CC(C)OC(=O)/C(=C/c1ccc2c(c1)c1ccccc1n2C)NC(=O)c1ccccc1	34	80*	9	-254	32	1	97*	183*
CCOC(=O)c1cnc2cc(-c3ccc(Cl)cc3)nn2c1N	-5	28	-12	-102	15	4	nt	nt
CN1C(=O)/C(=C\c2ccccc2OCc2ccccc2)SC1=S	3	81*	-4	26	1	-6	87*	19*
O=C(Nc1nccs1)c1ccc(-c2ccc(F)cc2)o1	-30	4	-17	-138	-3	5	nt	nt
Cc1ccc2nsnc2c1NC(=O)c1sc2ccccc2c1Cl	5	5	-1	-426	-3	-2	nt	nt
O=C(O)CN1C(=O)/C(=C\c2cccc(OCc3ccc(Cl)cc3)c2)SC1=S	18	1	18	7	2	0	nt	nt
Cc1ccc(NC(=S)c2nc3ccccc3[nH]2)c(C)c1	49	94*	25	6	-4	6	84*	nt
COc1cc(C=O)ccc1OCc1cccc(Br)c1	34	7	-3	3	23	-11	nt	nt
O=C(NC(=S)Nc1ccccc1N1CCCC1)c1ccco1	31	169*	8	-8	15	-1	124*	31*
CNC(=O)c1cc2c(-c3ccccc3)nn(C)c2s1	-16	99*	-4	-181	7	-7	114*	24*
c1ccc(-c2cc3cc4c(cc3cn2)OCO4)cc1	86*	123*	80*	-24	90*	7	67*	90*
COc1ccc(N(CCCN2C(=O)c3cccc4cccc(c34)C2=O)C(=O)c2cccs2)cc1	-1	100*	5	-53	-5	-17	140*	93*
O=C(Cc1c[nH]c2ccccc12)Nc1nnc(C2CC2)s1	12	91*	-9	12	-9	-10	90*	20*
Cc1ccc2cc3c(NC(=O)c4ccco4)nn(C)c3nc2c1	-23	82*	-12	-490	-2	-19	97*	2
O=c1[nH]c(C(F)(F)F)nc2ccccc12	-20	0	0	12	-4	3	nt	nt
S=C(NCCc1ccc(Cl)cc1)NCc1ccccc1	-10	0	0	10	-1	7	nt	nt
CCOC(CNC(=O)c1cccn2c(=O)c3cc(Cl)ccc3nc12)OCC	-4	83*	-7	-292	-10	12	134*	14*
CCCC(C)C(=O)Nc1nc(C)c(-c2csc(Nc3ccccc3OC)n2)s1 (stereo unspecified)	6	124*	1	-195	6	5	72*	62*
COc1ccc(OC)c2nc(-c3ccc4c(c3)OCO4)ccc12	9	117*	-8	-291	0	-12	125*	46*
O=C(COc1ccccc1C(=O)NCC1CCCO1)Nc1ccc(Br)cc1 (stereo unspecified)	-10	6	-6	23	-7	3	nt	nt
Cc1ccc2cc(C=O)c(Cl)nc2c1	4	2	0	16	7	-2	nt	nt
O=C(O)c1cccc(N/N=C/c2ccc(-c3ccccc3)cc2)c1	nt	nt	nt	-65	nt	-2	nt	nt
SMILES	SENP6 inh	AHR act	SENP8 block-1	SENP8 block-2	SENP7 block	EBI2 antag	AHR act cf	PXR act counter
O=C(CN1CCCC1)Nc1sc2c(c1C(=O)Nc1ccc(Br)cc1)CCC2	7	79*	1	-146	2	-6	104*	52*
CCCC1=[N+](CC(=O)c2ccc(C)cc2)CCn2cccc21	2	82*	-14	-149	-10	-6	112*	22*
CCOc1ccc(NC(=S)NC(=O)Cc2ccccc2)cc1	-3	10	5	19	0	-8	nt	nt
Cc1cc(C)cc(Nc2nc3c([nH]2)c(=O)n(C)c(=O)n3C)c1	-2	95*	-1	-3	-1	-5	38	27*
COc1ccc(N(C(=O)c2cnccn2)C(C(=O)NC2CCCCC2)c2ccccc2)cc1 (stereo unspecified)	-18	3	-16	5	-5	-4	nt	nt
Cc1cc(NC(=O)c2ccccc2-c2ccccc2)ccc1Br	-13	94*	-10	16	-15	28	93*	153*
COCCNC(=S)N=Nc1c(O)[nH]c2c(C)cc(C)cc12	-9	116*	-4	37	11	9	93*	71*
N=c1n(N)c2ccccc2n1CC(=O)c1ccc(Br)cc1	5	83*	2	18	5	7	86*	10
c1nc(NCc2ccc3c(c2)OCO3)c2cc(-c3ccc4c(c3)OCCO4)ccc2n1	-5	16	-1	-496	6	-7	nt	nt
O=C(CCc1nnc(Cc2c[nH]c3ccccc23)o1)NC(C1CC1)C1CC1	-10	5	-5	-7	-2	9	nt	nt
O=C(Nc1nc(-c2cccs2)cs1)c1ccc(Cl)cc1	-12	129*	-10	-7	8	19	123*	36*
CN1CCN(/N=C/c2nc(-c3ccccc3)n3ccccc23)CC1	1	102*	-8	-125	-1	-3	65*	16*
CC(=O)n1cc([C@H]2C=C(C(=O)N3CCOCC3)O[C@@H](OCCCCO)C2)c2ccccc21	-6	8	4	-18	-10	-4	nt	nt
C=CCn1c(=N)n(CC(=O)c2ccccc2)c2ccccc21	-8	102*	-11	9	-13	-1	88*	47*
CCOc1ccc2[nH]c3c(NCC(C)C)ncnc3c2c1	-11	100*	-2	-289	5	10	101*	49*
CCn1c2ccccc2c2cc(NC(=O)COC(=O)c3cc(S(N)(=O)=O)c(Cl)cc3Cl)ccc21	-18	29	-3	-63	4	-4	nt	nt
Cc1cc2nc3c(=O)n(C4CCCCC4)c(=O)[nH]c3nc2cc1N	nt	nt	nt	-127	nt	9	nt	nt
O=C(COc1ccccc1)N1CCN(c2ccccc2)CC1	-9	3	-6	6	-2	30	nt	nt
CCCn1c(CNc2ccc(Br)cc2)nc2ccccc21	-10	101*	-17	12	19	11	93*	51*
O=C(O)C1CC=CCC1C(=O)NCCc1cccc(Cl)c1 (stereo unspecified)	-5	1	-2	-3	7	0	nt	nt

Assay outcomes from PubChem BioAssay.
